These results are taken from PubChem BioAssay.

Unmarked numbers belong to inactive results.

A short description of the assay: FRG1 promoter luciferase signal modulators, primary screen, FRG1 inhibition for FSHD, cell-based, C2C12 myotubes, firefly/Renilla luciferase, luminescence (AID 1084). Conditions: higher = more signal, called active from +8 up or from −8 down.
As for `CC1CC/C=C\[C@H]2OC34C=CCN(C(C)(C)C)C(=O)[C@H]3N(CCCCCO)C(=O)[C@@H]4C2C(=O)O1` (stereo not given in full), the z-score is -0.0661.

Consider `COc1cc(NN2C(C(O)c3cc(OC)c(OC)c(OC)c3)C=CC3C(=O)N(C)C(=O)C32)cc(OC)c1OC` (stereo not given), for which the z-score is 0.78.

On to `[N-]=[N+]=NCc1ccccc1[C@H]1OC(c2ccc(OCCCO)cc2)=N[C@@]1(Cc1ccccc1N=[N+]=[N-])C(=O)NCC(O)CO` (stereo not given in full), for which the z-score was 1.5. For the compound `C=C(COC)/C(=C/C[C@H](OC(=O)c1ccncc1)c1ccccc1OCCO)c1cc(C(=O)OC)ccc1OC`, the z-score was -0.872.

Regarding `CC(C)=C1C(=O)C(c2ccccc2)=C2CN3C(=O)N(CCc4ccccc4)C(=O)[C@]3(Cc3ccc(C(F)(F)F)cc3)[C@H]21`, the z-score was 0.845. In the case of `NCCCCCCNC(=O)[C@@H]1C[C@@H]2C(=O)N[C@@H](CCCCN)C(=O)N2[C@@H]1c1ccc(O)cc1`, the z-score was 0.598.

For `CC(C)[Si](C#CCCCC#N)(O[C@H](c1ccccc1)c1cn(Cc2ccccc2)nn1)C(C)C`, the z-score was -2.06.

On to `CC(C)c1ccc(NN2C(C(O)c3ccc(C#N)cc3)C=CC3C(=O)N(c4ccccc4)C(=O)C32)cc1` (stereo not given), for which the z-score was -2.97. On to `COC(=O)[C@]1(CCS(=O)(=O)c2ccccc2)N=C(c2ccc(OCCCO)cc2)O[C@@H]1c1ccccc1N=[N+]=[N-]`, for which the z-score was 1.89.

Consider `C=C[C@H](C)[C@H](OC(=O)Nc1ccc(SC)cc1)c1ccc(OCCO)cc1`, for which the z-score was 4.38. With `Cc1ccc(S[C@]2(C(=O)NCC(F)(F)F)CC(=O)N(Cc3cc(C(F)(F)F)cc(C(F)(F)F)c3)[C@@H]2c2ccc(CO)cc2)cc1`, the z-score is 0.0697. For `O=C1OCCC=C[C@H]2OC34C=CCN(c5ccc6ccccc6c5)C(=O)[C@H]3N(CCCO)C(=O)[C@@H]4C12` (stereo not given in full) the value was -0.0625; for `O=C1O[C@H](c2ccccc2)[C@H](c2ccccc2)N2[C@H]1[C@@H](C(=O)O)[C@]1(C(=O)Nc3ccc(C#CCCO)cc31)[C@H]2c1ccccc1OCCO`, 0.37. For `COC(=O)[C@@]1(Cc2ccc(F)cc2)[C@H]2c3cc(C(=O)N4CCCC4)n(CCc4c[nH]c5ccccc45)c3C[C@H]2CN1C(=O)c1ccccc1` the value was -2.21; for `[N-]=[N+]=Nc1ccccc1C[C@]1(C(=O)N2CCOCC2)COC(c2ccc(OCCCO)cc2)=N1`, 1.71. For `C=CCN1C(=O)[C@]2(CCC(=O)OC(C)(C)C)N=C(c3ccc(OCCCO)cc3)O[C@@H]2c2ccccc21` the value was -2.29.

Take `O=C1OCCC=C[C@H]2OC34C=CCN(Cn5nnc6ccccc65)C(=O)[C@H]3N(CCCO)C(=O)[C@@H]4C12` (stereo not given in full): the z-score is 0.0397. Turning to `COCCOC(=O)N1C(=O)[C@@]2(c3ccccc31)[C@H](c1ccc(O)cc1)N1[C@H](c3ccccc3)[C@H](c3ccccc3)OC(=O)[C@H]1[C@@H]2C(=O)N1CCN(c2ncccn2)CC1`, the z-score is -1.27. As for `Cc1ccc(S[C@]2(C(=O)NCC(F)(F)F)CC(=O)N(Cc3cc(C(F)(F)F)cc(C(F)(F)F)c3)[C@@H]2c2ccc(CO)cc2I)cc1`, the figure is -0.326; as for `C#CCN([C@@H](Cc1ccccc1)C(=O)OC)[C@@H](/C=C/C1CC1)[C@H](O)Cc1ccccc1`, -4.13. Consider `CC(C)C(CO)N1C(=O)[C@@H]2[C@H]3C(=O)OCC=C[C@H]3OC23C=CCN(c2ccc(Cl)cc2)C(=O)[C@@H]13` (stereo not given in full), for which the z-score was -0.459. Take `COC(=O)[C@@]1(Cc2ccc(F)cc2)[C@H]2c3cc(C(=O)N4CCCC4)n(Cc4ccc(C)c(F)c4F)c3C[C@H]2CN1C(=O)c1ccccc1`: the z-score was 2.59. Take `COc1ccccc1CN1C(=O)c2ccccc2[C@](Cc2ccccc2I)(C(=O)O)[C@@H]1c1ccc(CO)cc1`: the z-score is -1.49. As to `COc1ccc([C@H]2OC[C@@H]3C[C@H](Cc4ccccc4)C(=O)N32)cc1`, the z-score was 0.18.

As for `COCCOC(=O)N1C(=O)[C@@]2(c3cc(C#CC4(O)CCCCCC4)ccc31)[C@H](c1ccc(O)cc1)N1[C@H](c3ccccc3)[C@H](c3ccccc3)OC(=O)[C@H]1[C@@H]2C(=O)N1CCN(c2ncccn2)CC1`, the z-score is 0.821. Consider `CCCC1(C(=O)OC)C=C2C(=C(C)C(=O)C2C)CN1` (stereo not given), for which the z-score is 3.02. Turning to `COc1cc(NN2C(C(O)c3ccco3)C=CC3C(=O)N(C)C(=O)C32)cc(OC)c1OC` (stereo not given), the z-score is -0.389. Turning to `CCCNC(=O)[C@@H]1c2ccccc2C(=O)N(Cc2ccc(OC(F)(F)F)cc2)[C@H]1c1ccc(CO)cc1`, the z-score is -1.88. Consider `C=CC[C@@H](OC(=O)Nc1ccc(OC)cc1)c1ccc(O)c(F)c1`, for which the z-score is 6.36. As for `CCCC[C@@H](O)C1=C(COC)C[C@H]2C(=O)N(Cc3ccccc3)C(=O)[C@H]2[C@H]1CO`, the figure is 0.646; as for `CC(C)NC(=O)[C@@]1(c2ccc([N+](=O)[O-])cc2)CC(=O)N(C2CCCCC2)[C@@H]1c1ccc(CO)cc1`, -0.629. `CC1CC/C=C\[C@H]2OC34C=CCN(c5ccc(Cl)cc5)C(=O)[C@H]3N(C(C)CO)C(=O)[C@]4(C)C2C(=O)O1` (stereo not given in full): the z-score is 0.242.

For `COc1cc2c(cc1O)C(C1CC1)N(Cc1cccc(OC(F)(F)F)c1)CC2` (stereo not given), the z-score is 0.329. As for `CC(c1ccccc1)C(O)C1C=CC2C(=O)N(C)C(=O)C2N1Nc1ccccc1` (stereo not given), the z-score was 0.796. In the case of `CCOC(=O)C1=CC[C@@H](c2ccccc2F)N(S(=O)(=O)c2ccc(C)cc2)[C@H]1c1ccccc1`, the z-score was -3.46.
